HT1080NT lethal = kills 2HG-producing HT-1080-NT fibrosarcoma cells | HT-1080-NT fibrosarcoma viability, CellTiter-Glo ATP luminescence, 48 h | Potency, µM (top dose mostly 46.1 µM), for the others: top-dose activity, negative = less viability, usual class: cytotoxic | hit rate 1.6% among 360,000;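 note: NT is the 2HG producing partner of a matched IDH1 knockdown line; 0% = DMSO-treated cells and -100% = media-only wells without cells; nearly all actives have a fitted effect of over 55% in size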
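Toxicity toward the 2HG-producing NT line was scored as %Activity, normalised to DMSO and no-cell wells, from CellTiter-Glo luminescence after 48 hours' treatment.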
SW480 rereplic = induces DNA re-replication in SW480 colon adenocarcinoma cells. SW480 DNA re-replication, Hoechst DNA content imaging, 48 h. hit rate 1.8% among 340,000. Potency, µM (series often up to 46.1 µM), for the others: top-dose re-replication activation, most hits filed as activators. AID 624297; note: % of control where 0% means no effect; nearly all actives have a fitted effect of over 55% in size
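First, 250 cells per well were seeded. Next, compound or vehicle (23 nL) was pinned in, plates sat 48 hr at 37 C. Finally Hoechst was added for 40 min before fluorescence scanning.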
KB-V1 cytotox = KB-V1 MDR subline cytotoxicity; hit rate 3.4% among 400,000; Potency, µM (titrated, usually from 46.1 µM), most hits filed as cytotoxic; KB-V1 MDR cells viability, CellTiter-Glo, 72 h; AID 1347076; note: % is set by controls: 0 for no effect and ±100 for the full control effect; nearly all actives have a fitted effect of over 60% in size
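KB-V1 MDR subline cells in DMEM (phenol-red free, 10% FBS) exposed to compounds in qHTS concentration series for 72 h at 37 degrees C. Viability read by CellTiter-Glo luminescence; concentration-effect curves fitted after normalization and correction.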
HT1080 IDH1KD tx = kills HT-1080 cells with IDH1 knockdown; HT-1080 IDH1 knockdown viability, ATP luminescence, 48 h; Potency, µM (highest dose often 46.1 µM), without a hit: at the top dose activity, negative = toxicity, actives largely listed as cytotoxic; hit rate 2% among 360,000;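 note: 0% = DMSO wells and -100% = cell-free medium wells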
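Luminescent ATP read-out (CellTiter-Glo, 10 min at room temperature) after 48 h compound exposure at 37 °C gave viability of IDH1-knockdown HT-1080 cells. Activity was normalised to DMSO and cell-free wells, then fitted as concentration-response curves.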
KB-3-1 cytotox = KB-3-1 parental cell cytotoxicity. KB-3-1 viability, CellTiter-Glo ATP luminescence, 72 h. AID 1347075. Potency, µM (series often up to 46.1 µM), actives largely listed as cytotoxic. hit rate 1.4% among 400,000; note: % is set by controls: 0 for no effect and ±100 for the full control effect; nearly all actives have a fitted effect of over 60% in size
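Screening of KB-3-1 cells (DMEM, 10% FBS, phenol-red free) ran from lowest to highest compound concentration; after 72 h at 37 °C viability was read luminescently and curves fitted.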
MCF10A rereplic = inducers of DNA re-replication in MCF 10A breast cells; MCF 10A DNA re-replication, Hoechst nuclear intensity, 48 h; Potency, µM (series often up to 46.1 µM), for inactives: top-dose activity, positive = re-replication, actives largely listed as activators; hit rate 2.9% among 350,000; note: % of control where 0% means no effect; nearly all actives have a fitted effect of over 50% in size
The depositor's hits bear a star; i = inactive; ? = inconclusive; . = no result shown; [ ] = remark or other dose. The list is not random: actives were taken first. Their share in the collection is about 7.9%. Calls come from the whole dose curve; as a rule, active = well fitted curve in the direction sought with a large enough effect; inconclusive = small, poorly fitted or top-dose-only effect, or another doubt; inactive = no such curve, though single readings can be large; an effect the other way counts as inactive or inconclusive. Potency is the fitted concentration of half-maximal effect.

SMILES | HT1080NT lethal | SW480 rereplic | KB-V1 cytotox | HT1080 IDH1KD tx | KB-3-1 cytotox | MCF10A rereplic
Cc1cc(C)cc(NC(=O)Cn2cc(C(=O)C3CCCCC3)c3ccccc32)c1 | . | . | i | . | i | .
CCOC(=O)CN1C(=O)S/C(=C/c2ccc(C)o2)C1=O | 17% | -1% | i | 1% | i | 0%
CN(Cc1ccccc1)C(=O)c1cc2c(s1)-c1ccc(Cl)cc1SC2 | . | . | i | . | i | .
Cc1ccc(-c2cc(-c3ccco3)c3c(N)c(C(=O)NN)oc3n2)cc1 | -3% | 21µM* | i | ? | ? | 7.3µM*
CCCCN(Cc1ccccc1)S(=O)(=O)c1cc(Br)cc2c1N(C(C)=O)C(C)C2 (stereo not given) | ? | -1% | 21µM* | ? | i | 2%
COc1ccc(CCNC(=O)Nc2nc(C(N)CCc3ccccc3)cs2)cc1OC (stereo not given) | 16µM* | . | i | ? | i | .
Cc1ccnn1CCSCC(=O)O | -2% | 0% | i | 15% | i | 21µM*
COC(=O)c1cc(=O)n(-c2ccccc2)c(=Nc2ccccc2)s1 | ? | ? | i | ? | ? | 18µM*
Cc1ccc(NC(=O)Cn2cc3c(n2)CCCCC3)cc1 | . | . | i | . | i | .
CCc1ccc(NCc2cc3cc4c(cc3n(CC(=O)Nc3cccc(OC)c3)c2=O)OCO4)cc1 | . | . | i | . | i | .
CN(C(=O)CC1C(=O)NCCN1Cc1ccoc1)C1CCOCC1 (stereo not given) | 8% | -20% | i | 9% | i | -9%
Cc1ccc(C2=CSC3=NCCN23)cc1 | 6% | 0% | i | 4% | i | 7.3µM*
O=C(CSc1nc2cc([N+](=O)[O-])ccc2n1-c1ccc(F)cc1)NC1CCS(=O)(=O)C1 (stereo not given) | 2% | -2% | 23µM* | 3% | i | 2%
CC(C)COc1ccc(C(=O)Nc2ccccc2[N+](=O)[O-])cc1 | -44% | ? | i | 1% | i | 13µM*
COc1cccc(NC(=O)CSCn2nnc3c(=O)[nH]c(Cc4ccc(F)cc4)nc32)c1 | . | . | i | . | i | .
CCOc1ccc(NC(=O)N2CCC(c3ccc(C)cc3)C2)cc1 (stereo not given) | 6% | -8% | 21µM* | -2% | i | 9%
O=C(NCCC(F)(F)F)C1Cc2c(-c3ccccc3Oc3ccccc3)ccnc2O1 (stereo not given) | -10% | . | i | -10% | i | .
COc1ccc(/C=C/C(=O)c2ccc(C(=O)/C=C/c3ccc(OC)c(OC)c3)cc2)cc1OC | -10% | 8.2µM* | i | 0% | ? | 6.5µM*
O=C(Nc1ccccc1)C1C2CCC3C(CCC21)C3(Cl)Cl (stereo not given) | -1% | 13% | i | -3% | i | 12%
COc1ccc(CCc2cc(OC)cc(=O)o2)cc1 | 4% | -5% | i | 5% | i | -1%
Cc1ccc(Cl)c(NC(=O)CSc2cccc[n+]2[O-])c1Cl | 8% | -6% | i | 5% | i | 0%
COc1ccc(Cl)cc1NC(=O)CSc1ccc2nnc(CCNS(=O)(=O)c3ccccc3)n2n1 | . | . | i | . | i | .
O=c1[nH]c(=O)n(CCOc2ccc(Cl)cc2)cc1Br | -8% | -3% | i | -9% | i | -1%
NS(=O)(=O)c1ccc(CCNC(=O)CSc2nc3ccccc3c(=O)n2CCC(=O)N2CCCCC2)cc1 | 10% | -35% | i | 4% | i | 0.73µM*
O=C(NNc1ccccn1)C(=O)NNS(=O)(=O)c1ccc(F)cc1 | -12% | ? | ? | -27% | i | ?
SMILES | HT1080NT lethal | SW480 rereplic | KB-V1 cytotox | HT1080 IDH1KD tx | KB-3-1 cytotox | MCF10A rereplic
O=C(NCCC1CCCCN1S(=O)(=O)c1ccccc1)C(=O)NC1CCCC1 (stereo not given) | 1% | -2% | ? | 3% | i | 3%
CCc1cc(=O)oc2c3c(cc(OCC(=O)NCc4cccnc4)c12)OC(C)(C)CC3 | -3% | 1% | ? | -3% | i | -37%
CCOC(=O)/C(=N\Nc1ccccc1[N+](=O)[O-])c1csc(N)n1 | -2% | -2% | i | -1% | i | 0%
COC(=O)C1=CN(c2ccc(F)cc2)C=C(C(=O)OC)C1c1cccc(Br)c1 | 14% | 23µM* | ? | -1% | ? | 15µM*
COc1cc(OC)c(NC(=O)NCc2cccn2Cc2ccccc2)cc1Cl | . | . | i | . | i | .
CC1CCN(c2ccccc2NC(=S)NC(=O)c2ccc(-c3cccc([N+](=O)[O-])c3)o2)CC1 | 8% | -21% | i | 15% | i | 8%
C=CCn1c(COc2ccc(OC)cc2)nnc1SCn1nnc2ccccc2c1=O | -7% | -30% | 21µM* | -1% | i | -67%
CCOC(=O)c1c(-c2ccc(OC)cc2)csc1/N=C/N(C)C | -1% | -4% | 23µM* | -1% | ? | 9%
O=C(COC(=O)c1cc(S(=O)(=O)N2CCCCC2)ccc1N1CCOCC1)c1ccc(Cl)cc1 | 1% | 6.5µM* | i | 1% | i | 1%
CC(=O)Nc1ccc(/C=C/c2nc(-c3ccccc3O)n(-c3ccccc3)n2)cc1 | . | . | i | . | i | .
O=C1c2c(-c3ccc(Br)cc3)noc2CCN1Cc1cn(-c2ccccc2)nn1 | ? | . | ? | -25% | ? | .
O=C(OCc1cn([C@@H]2CN(CC3CCCCC3)[C@@H](c3ccccc3)C[C@H]2O)nn1)c1ccccc1 | -3% | . | i | -10% | i | .
Cc1cc(C)c(NS(=O)(=O)c2ccc(-c3cnc(C4CC4)o3)cc2)c(C)c1 | . | . | 2.1µM* | . | 0.46µM* | .
COc1ccc(CN(C)CC2CCCN(CCc3ccc(Cl)cc3)C2)cc1OC (stereo not given) | 29µM* | 26% | i | 16µM* | ? | ?
Cc1cccc(NC(=S)NNC(=O)c2csc3c2CCC(C)C3)c1 (stereo not given) | -7% | 7% | 23µM* | ? | i | ?
CCc1ccc(NC(=O)CSc2nccn2-c2cccc(C)c2C)cc1 | . | . | ? | . | i | .
COc1cc2c(cc1OC)CN(C(=O)CCOc1ccccc1C)CC2 | ? | ? | 16µM* | ? | ? | ?
